proKLK7 act – proKLK7 (human) activation, primary screen | P49862 | purified proKLK7, EDANS-DABCYL substrate fluorescence; 100% is mature enzyme control, 0% vehicle | activation, % at 7 µM | 370,000 tested, 0.9% active;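 active = activation above the mean of all tested compounds plus 3 SD, computed per campaign excluding outliers beyond control limits, cut at about 13% in these data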
Target sequence (P49862 whole entry, looked up): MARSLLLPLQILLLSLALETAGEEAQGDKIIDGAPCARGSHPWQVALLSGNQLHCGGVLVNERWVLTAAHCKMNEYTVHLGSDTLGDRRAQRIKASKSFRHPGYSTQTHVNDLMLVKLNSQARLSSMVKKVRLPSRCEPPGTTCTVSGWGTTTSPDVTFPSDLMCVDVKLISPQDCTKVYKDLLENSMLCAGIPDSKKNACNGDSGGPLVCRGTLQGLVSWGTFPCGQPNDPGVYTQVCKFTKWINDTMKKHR
ADAM10 inh – inhibitors of human ADAM10; O14672; recombinant ADAM10, EDANS/DABCYL FRET peptide cleavage, 3 h; inhibition, % at 7 µM; 370,000 tested, 0.62% active;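 active = inhibition above a per-campaign cutoff equal to the mean of compounds falling between control-based bounds plus 3 SD, cut at about 20% in these data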;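 note: 0% = DMSO wells while the 100% control is not disclosed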
FGF22 binding – shifts melting point of recombinant human FGF22; Q9HCT0; recombinant FGF22 thermal shift, SYPRO orange fluorescence; percent of sucrose octasulfate shift, DMSO zero; activity (Tm shift, normalised), % at 9.99 µM; 340,000 tested, 1.5% active;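 active = mean Tm shift, scaled 0 neutral to 100 positive control, at about 1.3% or above, every replicate too, limit read from the data; inconclusive = no clear call, values can overlap the other calls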
Target sequence (Q9HCT0 whole entry, looked up): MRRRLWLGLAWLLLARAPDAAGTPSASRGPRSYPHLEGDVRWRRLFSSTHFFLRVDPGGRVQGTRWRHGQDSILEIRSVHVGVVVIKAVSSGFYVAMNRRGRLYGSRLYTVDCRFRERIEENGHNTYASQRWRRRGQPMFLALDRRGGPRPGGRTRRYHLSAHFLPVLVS
rRNA inh HTS – inhibitors of bacterial rRNA selective over humanized ribosomes; GFP signal change (wild-type ribosome), % (no concentration beside the values); AID 720706; E. coli WT GFP vs humanized-ribosome RFP mutants, fluorescence, 24 h; active compounds read low; DMSO median 0, no signal -100; 350,000 tested, 1.6% active;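 active = significant combined selectivity score with lowered wild-type GFP, culture density cut under 30%, mutant RFP and density less affected; inactive = any of these conditions unmet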
ADAM17 inh – inhibitors of human ADAM17; P78536; recombinant ADAM17, EDANS/DABCYL FRET peptide cleavage; inhibition, % at 6.95 µM; 370,000 tested, 0.83% active; AID 720648;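 active = inhibition above the mean of compounds lying between control limits plus 3 SD, set per campaign, cut at about 8.5% in these data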;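 note: 0% = DMSO-only wells as the low control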
proKLK7 act conf – confirmation of human kallikrein-7 zymogen activators; shares compounds with proKLK7 act; purified proKLK7, EDANS-DABCYL substrate fluorescence; scaled: vehicle 0, mature enzyme 100; activation, % at 7 µM; 3,200 tested, 68% active;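 active = activation, as change over the incubation, above the mean of all tested compounds plus 3 SD, cut at about 13% in these data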
EDANS-DABCYL int – counter-screen for kallikrein-7 activators: EDANS-DABCYL optical interference; EDANS-DABCYL substrate fluorescence interference, no enzyme, 4 h; solvent 0%, active enzyme control 100%; shares compounds with proKLK7 act; activation, % at 7 µM; 3,200 tested, 80% active;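 active = activation above the all-compound mean plus 3 SD, ignoring values outside control-based bounds, cut at about 4.8% in these data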;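 note: value is the 4 h activation minus the activation read at time zero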
ADAM10 confirm – human ADAM10 inhibition, confirmation. shares compounds with ADAM10 inh. ADAM10 QFRET peptide cleavage, EDANS fluorescence. inhibition, % at 6.95 µM. 2,100 tested, 1% active;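 active = inhibition above about 20% chosen separately for each screening run, limit read from the data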;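 note: 0% = DMSO wells and 100% = marimastat wells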
ADAM17 counter – counter-screen for ADAM10 exosite inhibitors: inhibitors of human ADAM17 | shares compounds with ADAM10 inh | ADAM17 QFRET peptide cleavage, EDANS fluorescence | 2,100 tested, 0.5% active | AID 743214 | inhibition, % at 6.95 µM;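 active = mean triplicate inhibition above the solvent-only control wells' mean plus 3 SD, cut at about 12% in these data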;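 note: 0% = DMSO wells and 100% = marimastat wells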
AID977621 – growth inhibition of wild-type GFP E. coli, dose response, H69 mutant RFP, cherry-pick; shares compounds with rRNA inh HTS; 1,900 tested, under 10 active; E. coli wild-type GFP strain growth, fluorescence, 24 h; activity change, negative = inhibition at 50 µM;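 active = Wild-type ribosome reporter drop at least double the humanized mutant ribosome reporter drop, growth loss under a set limit; inconclusive = no clear call, values can overlap the other calls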;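 note: wild-type GFP and H69 mutant RFP strains grown together 50/50 in each well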
AID977628 – E. coli growth inhibition, wild-type GFP versus h24 humanized RFP strain, dose response, h24 mutant RFP vs wild-type GFP, cherry-pick | shares compounds with rRNA inh HTS | E. coli WT GFP strain growth, fluorescence, 24 h | activity change, negative = inhibition at 50 µM | 1,900 tested, under 10 active;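 active = compound lowering the normal-ribosome reporter at least twice as much as the humanized-ribosome reporter, growth loss under a set limit; inconclusive = no clear call, values can overlap the other calls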;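 note: wild-type GFP and h24 humanized RFP strains co-cultured 1 to 1 per well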
* = called active by the depositor; i = inactive; ? = inconclusive; nt = not tested or not shown. Hits are enriched below; roughly 3.8% of the tested compounds scored in any of these assays.

SMILES	proKLK7 act	ADAM10 inh	FGF22 binding	rRNA inh HTS	ADAM17 inh	proKLK7 act conf	EDANS-DABCYL int	others
CS(=O)(=O)N1CC2(C1)[C@@H](c1ccccc1)[C@@H](CO)N2C(=O)C1CCC1	nt	nt	nt	4	nt	nt	nt
CC(=O)Nc1cccc(Nc2nc(-c3ccccc3)nc3ccccc23)c1	19*	-45	1	-22*	-14	4	7.8*	AID977628=?
CCOC(=O)c1c(-c2ccccc2)csc1NC(=O)CSc1nc(C)cc(C)n1	1	18	-1	nt	3	nt	nt
COc1cccc(S(=O)(=O)N2CCCCN3[C@H](CO)[C@@H](c4ccc(C#CC(C)C)cc4)[C@@H]3C2)c1	nt	nt	0	7	nt	nt	nt	AID977621=?
COc1ccccc1-c1coc2c(CN3CCCCC3C)c(O)ccc2c1=O (stereo unspecified)	53*	i	0	-2	i	66*	64*
CCc1c(C2(O)CCCCC2)[nH]c2cnccc12	70*	i	0	12	-286	12	16*
Cc1ccc2nc(N)nnc2c1	-1	-19	0	2	0	nt	nt
Cc1ccc(-c2nc3ccc(Cl)cn3c2Cc2ccccc2C(F)(F)F)cc1	0	-15	0	-7	-7	nt	nt
Cc1cccn2c(=O)c3cc(C(=O)NC4CCCC4)c(=N)n(C4CCCC4)c3nc12	-10	i	nt	nt	-473	nt	nt
CN(C(=O)CN1C(=O)c2cccc(N)c2C1=O)C1CCCCC1	109*	i	0	nt	-151	74*	76*
COc1ccc(OC)c(/C=N\NC(=O)c2ccc(=O)n(C)c2)c1	16*	-131	0	21	-38	12	10*
C[C@H](CO)N1C[C@H](C)[C@@H](CN(C)S(=O)(=O)c2ccccc2)Oc2ccc(NC(=O)Nc3cccc4ccccc34)cc2CC1=O	nt	nt	0	0	nt	nt	nt
c1ccc2c(c1)CCN(C1=Nc3cccc4cccc1c34)C2	14*	-83	43*	-19	-31	7	8.2*
COc1nc(N=C(N)N)nc2ccc(C)cc12	17*	-323	0	25	-89	6	9.5*
O=C(COC(=O)CSc1ccc(Br)cc1)NCc1ccco1	0	4	0	2	-2	nt	nt
C/C=C/c1ccc2c(c1)O[C@H](CN(C)Cc1ccc(C(=O)O)cc1)[C@H](C)CN([C@@H](C)CO)S2(=O)=O	nt	nt	0	1	nt	nt	nt
C=CCN(CC=C)Cc1c(O)ccc2c1oc(=O)c1ccccc12	1	-16	nt	nt	-9	nt	nt
CO[C@H]1CN(C)C(=O)c2cc(NC(=O)C3CC3)ccc2OC[C@@H](C)N(C(=O)Cc2ccccn2)C[C@@H]1C	nt	nt	nt	1	nt	nt	nt
CC(=O)c1ccc(Sc2ccccc2N)c([N+](=O)[O-])c1	15*	-99	0	-16*	-71	7	3	AID977628=-13
CC(=N\Nc1ccc(Cl)cc1)/C(=N/O)C(=O)Nc1ccccc1	1	6	nt	nt	0	nt	nt
O=C(COC(=O)c1ccc(Br)cc1)NCc1ccccc1	0	1	nt	nt	0	nt	nt
COc1cccc(NC(=O)CSc2nc3c(sc4ccccc43)c(=O)n2CCN(C)C)c1	14*	i	0	-22*	-243	3	4	AID977621=?;AID977628=-5.4
CCCn1c(=N)c(C(=O)NC2CCCC2)cc2c(=O)n3cccc(C)c3nc21	133*	i	nt	nt	i	-17	-41
O=C(COC(=O)c1ccccc1NCCO)NCc1cccs1	18*	i	0	7	-345	19*	21*
CCn1ccnc1CN(C)Cc1cn(-c2cccc(C)c2)nc1-c1cccc(F)c1	0	19	0	-57	5	nt	nt
SMILES	proKLK7 act	ADAM10 inh	FGF22 binding	rRNA inh HTS	ADAM17 inh	proKLK7 act conf	EDANS-DABCYL int	others
O=C(Nc1ccc2ccccc2n1)c1ccccc1Cl	0	1	0	-9	-3	nt	nt
CC(=O)Nc1ccc2nc3ccccc3nc2c1	43*	-96	0	-26*	-46	46*	43*	AID977621=-17
COCCCn1c(=NC(=O)c2ccncc2)c(C#N)cc2c(=O)n3cccc(C)c3nc21	15*	i	nt	nt	i	30*	47*
COc1ccccc1-c1coc2c(CN3CCN(CCO)CC3)c(O)ccc2c1=O	111*	i	nt	nt	i	74*	81*
Cc1cc(=O)oc2c(CN(C)Cc3ccccc3)c(O)ccc12	75*	i	nt	nt	i	72*	78*
CCn1c(=O)c2cc(C(=O)N3CCN(C)CC3)sc2c2ccccc21	28*	i	0	-6	-139	9	8.0*
O=C(O)c1cc(-c2ccc(-c3ccc(F)cc3)o2)nc2ccccc12	33*	-328	0	-38*	-111	65*	76*	AID977621=-13
C=CCOC(=O)COc1ccc2c(C)c(C)c(=O)oc2c1	15*	-364	nt	nt	-88	11	14*
COc1ccc(NC(=O)N(C)C[C@@H]2Oc3c(NS(=O)(=O)c4ccc(F)cc4)cccc3C(=O)N([C@@H](C)CO)C[C@@H]2C)cc1	nt	nt	0	1	nt	nt	nt
CCN(CC)C(=O)Oc1ccc2c(c1)O/C(=C\c1ccco1)C2=O	7	-16	0	5	-9	nt	nt
O=C1Nc2ccc(S(=O)(=O)NCCCO)c3cccc1c23	64*	i	0	-22	-412	83*	86*
CCCSc1ncc(Cl)c(C(=O)Nc2ccc(S(=O)(=O)N3CC(C)OC(C)C3)cc2)n1 (stereo unspecified)	67*	20*	nt	nt	7	-145	-145	ADAM10 confirm=10;ADAM17 counter=4
CS(=O)(=O)NN1C(=O)c2ccccc2NC1c1cccs1 (stereo unspecified)	63*	i	0	6	-199	0	11*
